The values that follow come from PubChem BioAssay (EPA / NIEHS).

The AC50 is the concentration at which the activity in the assay is half-maximal.

SMILES strings stand for the structures. Several values for one entry are separate records, joined by “and”; a condition that tells them apart may be missing. Identical values can stand only once. The source holds several records for some structures; these can differ, active in one and inactive in another. Activity calls are given as the source filed them. Rule for the calls: active = hit-call score of the fitted dose curve at least 0.9, where 1 is the maximum; inactive = score below 0.9.

Assay [1] in a line: ATG_E_Box_CIS: Attagene CIS-FACTORIAL HepG2 Assay for human Enhancer Box (E-box) (AID 2282936). As to conditions: HepG2 E-box cis-reporter transcription, actives raise or lower the signal. Put shortly: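 DMSO served as negative control and baseline for bidirectional fitting. Human hepatoma HepG2 cells, transiently transfected with cis-reporter constructs, were dosed 24 h; reporter mRNA read by RT-PCR and capillary electrophoresis.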

Assay [2] is described as follows: ATG_M_61_CIS: Attagene CIS-FACTORIAL HepG2 Assay for M61 Transcription Factor (Internal Marker) (AID 2282937). To be noted: HepG2 Attagene CIS-FACTORIAL M61 internal marker reporter; actives raise or lower the signal. In outline: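 Endogenous transcription factor activity in HepG2 is read through transiently transfected cis-element reporter units. After 24 h dosing, RNA undergoes reverse transcription, PCR and primer extension with 6-FAM before capillary electrophoresis; DMSO-referenced bidirectional fit.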

A short description of assay [3]: ATG_EGR_CIS: Attagene CIS-FACTORIAL HepG2 Assay for human Early Growth Response 1 (EGR1) (AID 2282938). As to conditions: HepG2 Attagene CIS-FACTORIAL EGR reporter mRNA; actives raise or lower the signal. Put shortly:
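Activity is taken as induction or loss of reporter mRNA versus DMSO, fitted bidirectionally. Transcripts from cis-regulated reporter units in transiently transfected HepG2 were measured after 24 h by RT-PCR with capillary electrophoresis.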

Assay [4] can be described thus: ATG_M_19_CIS: Attagene CIS-FACTORIAL HepG2 Assay for M19 Transcription Factor (Internal Marker) (AID 2282939). To be noted: HepG2 Attagene CIS-FACTORIAL M19 internal marker reporter; actives raise or lower the signal. Put shortly: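 Chemical-treated HepG2 (24 h) with MRTU constructs; reporter transcripts detected by fluorescent RT-PCR fragment analysis on capillary electrophoresis. Internal background marker, DMSO as baseline.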

Assay [5] can be described thus: ATG_ERE_CIS: Attagene CIS-FACTORIAL HepG2 Assay for Estrogen Response Element (ERE) (AID 2282940). To be noted: HepG2 ERE cis-reporter, Attagene RNA transcript; actives raise or lower the signal. Put shortly:
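Human liver cells (HepG2) bearing transiently transfected, promoter-regulated reporter units were exposed 24 h. Reporter mRNA induction was detected by capillary electrophoresis of labelled RT-PCR products and fitted bidirectionally to DMSO.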

The nature of assay [6]: ATG_Ets_CIS: Attagene CIS-FACTORIAL HepG2 Assay for human Erythroblast Transformation Specific (ETS) (AID 2282941). To be noted: HepG2 ETS cis-reporter transcription, actives raise or lower the signal. In outline:
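Human HepG2 hepatoma cells were transiently transfected with promoter-driven reporter constructs and treated for 24 hours. Reporter transcripts were quantified by RT-PCR with fluorescent primer extension; bidirectional curve fitting used DMSO as reference.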

The target of assay [7] is Hepatocyte nuclear factor 3-beta (Homo sapiens) (UniProt Q9Y261). The experiment in a line: ATG_FoxA2_CIS: Attagene CIS-FACTORIAL HepG2 Assay for human Forkhead box A2 (FOXA2) (AID 2282942). As to conditions: HepG2 cis-reporter transcription factor activity, 24 h; actives raise or lower the signal. Put shortly:
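Reporter transcript induction is measured by fluorescence after capillary electrophoresis of RT-PCR products from HepG2 cells exposed 24 h. Cis-regulated reporter units report endogenous factor activity; curves fitted both directions against DMSO.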

Assay [8] is described as follows: ATG_FoxO_CIS: Attagene CIS-FACTORIAL HepG2 Assay for human Forkhead box O (FoxO) (AID 2282943). To be noted: HepG2 Attagene cis-reporter, FoxO element, mRNA; actives raise or lower the signal. Put shortly:
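HepG2, transient MRTU transfection (cis element, endogenous TFs). Dose 24 h. TriZol RNA → oligo(dT) RT → PCR → 6-FAM primer extension → HpaI cut → CE. Gain/loss vs DMSO.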

Assay [9] in a line: ATG_GATA_CIS: Attagene CIS-FACTORIAL HepG2 Assay for human GATA Binding Protein (AID 2282944). To be noted: HepG2 GATA cis-element reporter, Attagene multiplex mRNA; actives raise or lower the signal. In outline:
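Transfected cis-reporter HepG2 cells were treated with chemicals for 24 hours. Total RNA was then converted to cDNA, amplified with reporter-specific primers and analysed by fluorescent capillary electrophoresis, using DMSO-treated wells as baseline.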

The nature of assay [10]: ATG_GLI_CIS: Attagene CIS-FACTORIAL HepG2 Assay for human Zinc Finger Protein GLI1 (AID 2282945). To be noted: HepG2, Attagene cis-factorial reporter mRNA, GLI element; actives raise or lower the signal. Put shortly: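 Bidirectional curve fits relative to DMSO, using reporter mRNA levels from RT-PCR plus capillary electrophoresis. Cells were HepG2 transiently carrying cis-regulated reporter constructs, harvested 24 h after dosing.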

Assay [11] has as its target Bile acid receptor (Homo sapiens) (UniProt Q96RI1). The experiment in a line: ATG_IR1_CIS: Attagene CIS-FACTORIAL HepG2 Assay for human Nuclear Receptor Subfamily 1 Group H Member 4 (NR1H4), IR1 submotif (AID 2282946). To be noted: IR1 reporter transcription, actives raise or lower the signal. Put shortly:
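Cells (human HepG2) carry transiently transfected cis-promoter reporter transcription units. Compounds are incubated 24 h, total RNA is reverse-transcribed and amplified, and labelled fragments are resolved by capillary electrophoresis. Curves use DMSO as baseline.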

The nature of assay [12]: ATG_GRE_CIS: Attagene CIS-FACTORIAL HepG2 Assay for human Glucocorticoid Response Elements (GRE) (AID 2282947). As to conditions: HepG2 GRE cis-reporter, Attagene multiplex mRNA; actives raise or lower the signal. Put shortly: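 Assay uses human hepatoma HepG2 cells transfected with cis-promoter reporter units, exposed 24 h. mRNA from reporters detected by RT-PCR plus capillary electrophoresis; DMSO serves as negative control and baseline.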

The nature of assay [13]: ATG_ISRE_CIS: Attagene CIS-FACTORIAL HepG2 Assay for human Interferon Regulatory Factor 1 (IRF1) binding to an Interferon-Stimulated Response Element (ISRE) (AID 2282948). To be noted: HepG2 ISRE cis-reporter (Attagene), mRNA transcription readout; actives raise or lower the signal. Put shortly: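 Cell-based cis-reporter assay; HepG2; 24 h exposure; reporter mRNA by RT-PCR plus capillary electrophoresis fluorescence; activity in either direction scored relative to DMSO.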

The nature of assay [14]: ATG_M_32_CIS: Attagene CIS-FACTORIAL HepG2 Assay for M32 Transcription Factor (Internal Marker) (AID 2282949).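 Note: background control marker of the multiplexed CIS panel rather than a real target.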 To be noted: HepG2 Attagene cis-factorial M32 reporter, mRNA; actives raise or lower the signal. In outline:
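Internal background marker read-out: RT-PCR/capillary electrophoresis fluorescence of reporter transcripts from transiently transfected HepG2 cells after 24 h chemical exposure. Activity fitted bidirectionally relative to DMSO negative control.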

The nature of assay [15]: ATG_M_06_CIS: Attagene CIS-FACTORIAL HepG2 Assay for M06 Transcription Factor (Internal Marker) (AID 2282950). As to conditions: HepG2 Attagene CIS-FACTORIAL M06 internal marker reporter; actives raise or lower the signal. Put shortly: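 Cells (HepG2, transiently carrying cis-driven reporter units) receive chemical for 24 h before RNA isolation. Reporter cDNA is PCR-amplified, FAM-labelled by primer extension, HpaI-digested and sized on a capillary analyser.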

Assay [16] deals with Hypoxia-inducible factor 1-alpha (Homo sapiens) (UniProt Q16665). The experiment in a line: ATG_HIF1a_CIS: Attagene CIS-FACTORIAL HepG2 Assay for human Hypoxia Inducible Factor 1 (HIF1A) (AID 2282951). As to conditions: HepG2 Attagene cis-factorial HIF1a reporter transcription; actives raise or lower the signal. In outline:
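Fluorescence intensity of capillary-separated, 6-FAM-labelled reporter amplicons gives mRNA induction in HepG2 cells carrying transfected cis-promoter reporter units; cells exposed 24 h, responses fitted up or down from DMSO.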

The target in assay [17] is Hepatocyte nuclear factor 6 (Homo sapiens) (UniProt Q9UBC0). Briefly: ATG_HNF6_CIS: Attagene CIS-FACTORIAL HepG2 Assay for human Hepatocyte Nuclear Factor 6 (HNF6) (AID 2282952). As to conditions: HepG2 Attagene cis-factorial HNF6 reporter transcription; actives raise or lower the signal. In outline:
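Reporter mRNA induction or loss in HepG2 after 24 h exposure; transient cis-MRTU transfection; fragments quantified by capillary electrophoresis; bidirectional analysis, DMSO as negative control.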

Assay [18] has as its target Heat shock factor protein 1 (Homo sapiens) (UniProt Q00613). The experiment in a line: ATG_HSE_CIS: Attagene CIS-FACTORIAL HepG2 Assay for human Heat Shock Transcription Factor 1 (HSE) (AID 2282953). To be noted: HepG2 HSE cis-reporter, Attagene RNA transcription; actives raise or lower the signal. Put shortly: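 Liver-derived HepG2 cells carry transiently introduced multiple reporter units governed by cis promoters. Reporter RNA measured 24 h post-dose through reverse transcription, PCR amplification, fluorescent labelling and capillary electrophoresis, normalised to DMSO.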

Assay [19] can be described thus: ATG_MRE_CIS: Attagene CIS-FACTORIAL HepG2 Assay for human Metal Responsive Element (MRE) (AID 2282954). As to conditions: HepG2 MRE cis-reporter transcription, Attagene multiplex; actives raise or lower the signal. In outline: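 After a 24 h chemical exposure, transiently transfected HepG2 cells yield RNA whose reporter sequences are amplified, FAM-labelled and sized by capillary electrophoresis. Curves are fitted bidirectionally relative to DMSO.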

A short description of assay [20]: ATG_PBREM_CIS: Attagene CIS-FACTORIAL HepG2 Assay for human Phenobarbital-responsive Enhancer Module (PBREM) (AID 2282955). To be noted: HepG2 PBREM cis-reporter, Attagene multiplexed transcription; actives raise or lower the signal. In outline:
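Cells were transfected with cis-element reporter units and treated for 24 h, after which RNA was extracted and reporter transcripts measured by RT-PCR and capillary electrophoresis.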

Sequence of Hypoxia-inducible factor 1-alpha (Homo sapiens) (Q16665 whole entry, looked up): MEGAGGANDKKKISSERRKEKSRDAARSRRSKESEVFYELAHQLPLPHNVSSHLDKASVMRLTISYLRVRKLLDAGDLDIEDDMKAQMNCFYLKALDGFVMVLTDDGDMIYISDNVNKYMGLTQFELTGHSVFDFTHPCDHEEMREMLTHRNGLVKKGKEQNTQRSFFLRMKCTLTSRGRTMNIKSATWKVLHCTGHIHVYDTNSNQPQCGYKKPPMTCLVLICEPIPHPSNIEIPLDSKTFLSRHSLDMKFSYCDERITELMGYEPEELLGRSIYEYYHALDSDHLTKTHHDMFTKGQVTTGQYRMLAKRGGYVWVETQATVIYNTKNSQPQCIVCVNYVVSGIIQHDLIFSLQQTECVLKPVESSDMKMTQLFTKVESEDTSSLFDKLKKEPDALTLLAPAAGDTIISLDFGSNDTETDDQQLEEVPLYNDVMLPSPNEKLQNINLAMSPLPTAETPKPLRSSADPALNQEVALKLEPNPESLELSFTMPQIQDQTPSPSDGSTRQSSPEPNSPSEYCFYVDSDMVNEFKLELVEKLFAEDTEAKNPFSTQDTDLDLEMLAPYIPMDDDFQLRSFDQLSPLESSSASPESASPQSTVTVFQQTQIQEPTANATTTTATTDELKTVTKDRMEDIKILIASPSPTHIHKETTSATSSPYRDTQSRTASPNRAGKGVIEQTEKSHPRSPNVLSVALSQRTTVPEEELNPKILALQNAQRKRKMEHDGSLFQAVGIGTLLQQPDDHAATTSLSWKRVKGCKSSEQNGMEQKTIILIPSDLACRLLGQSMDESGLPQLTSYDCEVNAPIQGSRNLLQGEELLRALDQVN
Sequence of Heat shock factor protein 1 (Homo sapiens) (Q00613 whole entry, looked up): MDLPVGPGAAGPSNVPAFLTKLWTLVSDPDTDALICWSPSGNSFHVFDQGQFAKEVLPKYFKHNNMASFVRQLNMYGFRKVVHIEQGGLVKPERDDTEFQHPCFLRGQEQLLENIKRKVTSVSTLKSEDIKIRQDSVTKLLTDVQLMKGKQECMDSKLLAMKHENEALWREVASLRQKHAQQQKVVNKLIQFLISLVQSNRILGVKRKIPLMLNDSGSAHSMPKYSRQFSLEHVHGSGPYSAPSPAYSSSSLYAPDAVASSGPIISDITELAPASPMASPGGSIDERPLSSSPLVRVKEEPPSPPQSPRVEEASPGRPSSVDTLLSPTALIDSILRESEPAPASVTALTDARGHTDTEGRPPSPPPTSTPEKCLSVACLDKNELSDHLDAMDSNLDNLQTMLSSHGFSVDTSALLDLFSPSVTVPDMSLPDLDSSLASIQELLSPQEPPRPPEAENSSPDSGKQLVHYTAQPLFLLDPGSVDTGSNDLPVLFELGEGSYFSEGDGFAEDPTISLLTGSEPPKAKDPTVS
Sequence of Hepatocyte nuclear factor 3-beta (Homo sapiens) (Q9Y261 whole entry, looked up): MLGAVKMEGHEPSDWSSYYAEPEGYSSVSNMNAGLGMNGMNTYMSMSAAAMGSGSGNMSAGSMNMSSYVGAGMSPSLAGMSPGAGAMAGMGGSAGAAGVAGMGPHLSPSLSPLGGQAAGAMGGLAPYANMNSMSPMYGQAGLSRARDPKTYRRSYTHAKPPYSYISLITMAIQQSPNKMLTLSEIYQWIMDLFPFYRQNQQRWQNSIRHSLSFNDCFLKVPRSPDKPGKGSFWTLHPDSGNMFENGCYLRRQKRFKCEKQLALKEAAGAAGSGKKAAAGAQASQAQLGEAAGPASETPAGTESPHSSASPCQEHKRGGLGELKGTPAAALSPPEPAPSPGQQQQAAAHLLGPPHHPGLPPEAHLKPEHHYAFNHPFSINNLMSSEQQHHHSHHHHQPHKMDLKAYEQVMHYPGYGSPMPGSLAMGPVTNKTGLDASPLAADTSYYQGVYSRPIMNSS
Sequence of Hepatocyte nuclear factor 6 (Homo sapiens) (Q9UBC0 whole entry, looked up, the tested form may be a part): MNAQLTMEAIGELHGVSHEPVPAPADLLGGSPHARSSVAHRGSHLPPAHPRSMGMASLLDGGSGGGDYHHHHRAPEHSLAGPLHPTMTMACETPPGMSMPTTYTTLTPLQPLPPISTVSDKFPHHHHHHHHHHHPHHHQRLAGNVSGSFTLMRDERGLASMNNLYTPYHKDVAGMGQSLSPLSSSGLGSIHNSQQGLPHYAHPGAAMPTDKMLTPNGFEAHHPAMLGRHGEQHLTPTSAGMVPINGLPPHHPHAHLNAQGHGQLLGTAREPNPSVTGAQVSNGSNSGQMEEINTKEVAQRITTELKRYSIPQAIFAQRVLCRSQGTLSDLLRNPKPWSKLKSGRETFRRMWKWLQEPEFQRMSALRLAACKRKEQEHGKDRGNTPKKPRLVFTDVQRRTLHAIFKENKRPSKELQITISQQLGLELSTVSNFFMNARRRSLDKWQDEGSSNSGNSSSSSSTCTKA
Sequence of Bile acid receptor (Homo sapiens) (Q96RI1 whole entry, looked up, the tested form may be a part): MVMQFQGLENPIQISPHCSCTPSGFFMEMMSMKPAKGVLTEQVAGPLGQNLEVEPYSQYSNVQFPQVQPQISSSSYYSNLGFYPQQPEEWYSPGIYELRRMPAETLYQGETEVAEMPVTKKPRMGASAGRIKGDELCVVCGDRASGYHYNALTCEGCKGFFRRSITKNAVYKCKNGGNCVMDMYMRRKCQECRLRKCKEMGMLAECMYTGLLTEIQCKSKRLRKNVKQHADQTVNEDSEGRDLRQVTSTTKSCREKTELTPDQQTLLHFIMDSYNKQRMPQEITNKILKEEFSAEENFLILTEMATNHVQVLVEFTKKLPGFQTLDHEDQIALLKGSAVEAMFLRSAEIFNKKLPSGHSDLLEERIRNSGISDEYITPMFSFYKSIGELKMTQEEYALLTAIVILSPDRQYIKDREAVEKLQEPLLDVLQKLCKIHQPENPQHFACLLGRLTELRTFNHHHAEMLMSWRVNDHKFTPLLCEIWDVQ

In the case of `CCN(Cc1cccnc1)C(=O)c1cccc(Cl)c1[C@]1(C)C(=O)N(Cc2ccc(OC)cc2OC)c2ccc(Cl)cc21`, the result in assay [1], in assay [2], in assay [4], in assay [5], in assay [6] and in assay [7] was inactive. Moreover, the compound was called inactive in assay [8], in [9], in [10], in [11], in [12] and in [14]. For the same compound, the outcome in [15], in assay [16] and in assay [17] was inactive. For the same compound, the AC50 in [3] is 3.83 µM (active); in [13] it was 7.7 µM (active); in assay [18], 40.4 µM (active); in [19], 7.17 µM (active); in assay [20] it was 1.47 µM (active).

For the compound `CN(C[C@@H](CC[N+]12CCC(C3CCCCC3)(CC1)CC2)c1ccc(Cl)c(Cl)c1)C(=O)c1cc(C(F)(F)F)cc(C(F)(F)F)c1`, the result in assay [1], in assay [2], in assay [3], in assay [4], in assay [5] and in assay [6] was inactive. Moreover, the compound was classed as inactive in assay [7], in assay [8], in assay [9], in assay [10], in assay [11] and in [12]. Besides, the result in [13], in assay [14], in assay [15], in [16], in [17] and in [18] was inactive. Besides, the result in [19] and in assay [20] was inactive.

As for `CC(C)(C)c1cc(/C=C2\SC(N)=NC2=O)cc(C(C)(C)C)c1O`, the result in [1], in assay [2], in assay [4], in assay [5], in assay [6] and in assay [7] was inactive. The compound was called inactive in [8], in [9], in [10], in assay [12], in assay [14] and in assay [15]. The outcome in assay [16] and in assay [17] was inactive. For the same compound, the AC50 in assay [3] is 8.13 µM (active); in [11], 8.2 µM (active); in assay [13] it was 11 µM (active); in assay [18], 20 µM (active); in assay [19], 15 µM (active).

For `CC[C@H](NC(=O)c1cc(F)ccc1NS(=O)(=O)c1cccc2cccnc12)c1ccccc1`, the outcome in assay [1], in assay [2], in [3], in assay [4], in [5] and in assay [6] was inactive. Moreover, the compound was called inactive in assay [7], in assay [9], in [10], in [11], in [12] and in assay [13]. In addition, the call in assay [14], in [15], in assay [16], in assay [17], in assay [18] and in assay [19] was inactive.

As for `CCO[Si](CCCNC(N)=O)(OCC)OCC`, the outcome in [1], in assay [2], in assay [3], in assay [4], in assay [5] and in [6] was inactive. Also, the result in assay [7], in assay [9], in assay [10], in assay [11], in [12] and in [13] was inactive. Moreover, the outcome in assay [14], in assay [15], in [17], in assay [18], in assay [19] and in assay [20] was inactive. Further, the AC50 in assay [16] was 6.4 µM (active).

On to `CCCCCc1ccc(N)cc1`, for which the AC50 in assay [1] is 5.55 µM (active) and 4.89 µM (active); in [5] it was 15.1 µM (active) [middle of 4 runs]; in [16], 2.57 µM (active); in assay [19], 46 µM (active). Moreover, the result in assay [1], in assay [2], in assay [3], in assay [6], in [7] and in [9] was inactive. Also, the compound was called inactive in [10], in assay [13], in assay [14], in assay [15], in assay [16] and in assay [17]. Further, the compound was called inactive in assay [18], in assay [19] and in assay [20].
